Screens (PubChem)
Pf growth 48h – P. falciparum growth inhibition at 48 hours (one generation); P. falciparum luciferase growth in erythrocytes, 48 h; Potency, µM (doses to about 28.7 µM), for the others: at the highest dose activity change, negative = inhibition, usual class: inhibitors; 310,000 tested, 5.9% active; AID 504832; also: potency is read from the fitted curve at half-maximal effect; % is scaled to controls: 0 for no effect and ±100 for the full control effect
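Here the parasites carry a stable luciferase gene and grow inside erythrocytes in Albumax-based RPMI medium with compound for one erythrocytic cycle. Activity is scored as loss of luminescent signal.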
CHX counter – counter-screen hit for Shiga toxin inhibitors, cycloheximide. cell reporter, cycloheximide protein synthesis inhibition counterscreen. max response, %. 300,000 tested, 12% active; in the data active = max response mostly above about 13%, no sharp cut-off; inactive = mostly below about 14%; also: read at 38.3 µM for the half of the compounds with a filed dose; 0% is about no effect
Shiga inhibitor – Shiga toxin inhibition | Vero cells, Shiga toxin protein synthesis inhibition reporter | inhibition, % at 38.7 µM | 290,000 tested, 9.2% active; in the data active = inhibition mostly above about 28%, no sharp cut-off; inactive = mostly below about 43%; also: 0% is about no effect
SARS PLP yeast – inhibitors of SARS-CoV papain-like protease in yeast | S. cerevisiae expressing SARS-CoV PLpro, growth rescue | 330,000 tested, 0.19% active | Potency, µM (doses to about 32.9 µM), inactives show at the top dose activity, positive = growth rescue, hits mostly activators; calls by dose curve; also: potency is read from the fitted curve at half-maximal effect; 0% is about no effect; nearly all actives have a fitted effect of over 55% in size
Pf growth 96h – P. falciparum growth inhibition at 96 hour, primary screen for plastid delayed-death inhibitors. 320,000 tested, 6.9% active. P. falciparum luciferase reporter growth, 96 h. Potency, µM (series often up to 28.7 µM), inactives show at the top dose activity change, negative = inhibition, actives largely listed as inhibitors; also: potency is read from the fitted curve at half-maximal effect; % is scaled to controls: 0 for no effect and ±100 for the full control effect
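Infected RBCs, 2% Hct / 0.05% parasitemia final; luciferase-reporter P. falciparum; cpd 96 h, 37 C, 5% CO2; luciferase detection reagent; luminescence.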
AMA1-RON2 inh – AMA1-RON2 (P. falciparum) interaction inhibition; AlphaScreen AMA1-biotinylated RON2 peptide binding; Potency, µM (doses to about 58.2 µM), for inactives: at the highest dose activity change, negative = inhibition, most hits filed as inhibitors; 360,000 tested, 0.2% active;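 also: potency is read from the fitted curve at half-maximal effect; 0% = vehicle wells and -100% = peptide control; nearly all actives have a fitted effect of over 45% in size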
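AMA1 (3D7) with his tag at 25 nM final met compounds first, then biotinylated RON2 peptide at 25 nM; detection used donor plus acceptor beads, 10 µg/mL apiece, read by AlphaScreen after 30 min at room temperature.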
* = called active by the depositor; i = inactive; u = inconclusive; x = no result given; + = active, no number; ! = not confirmed by another sample; [ ] = dose if it differs, or a comment. Shown are actives, neighbours in structure and some others; about 19% of the full set was active somewhere. Unless noted, calls follow the shape of the dose curve; as a rule, active = well fitted curve in the direction sought with a large enough effect; inconclusive = small, poorly fitted or top-dose-only effect, or another doubt; inactive = no such curve, though single readings can be large; an effect the other way counts as inactive or inconclusive.

SMILES	Pf growth 48h	CHX counter	Shiga inhibitor	SARS PLP yeast	Pf growth 96h	AMA1-RON2 inh
Cc1cc(N)n(-c2ccc(Oc3ccccc3)c(S(=O)(=O)O)c2)n1	12%	-1	-5	-1%	1%	-14%
COc1ccc2cc3c(N)c(C(=O)N4CCCC4)sc3nc2c1	-22%	69*	101*	-11%	-14%	7%
O=C(CN1C(=O)CCC1=O)Nc1nc(-c2nc3ccccc3s2)cs1	129%	25*	+	5%	200%	23%
COCC1CCN(C(=O)c2ccc(OC)c(OC3CCN(C(C)C)CC3)c2)CC1	14%	16	19	3%	3.3µM*	-4%
O=C(Nc1ccc(N2CCOCC2)c(Cl)c1)c1ccc(F)cc1	u	31*	18*	-25%	-6%	-1%
N#Cc1nc(-c2ccc(OCc3ccc(Cl)cc3)cc2)oc1NCc1cccnc1	-6%	35*	75*	-7%	u	13%
COc1ccc(C(=O)NC(=S)NNC(=O)c2ccco2)cc1	-40%	27*	22	-2%	1%	68%
CCC/C(=N/NC(=O)c1cccc(Cl)c1)c1ccccc1	24%	59*	80*	-12%	-26%	57%
Cc1cccc(C(=O)Nc2ccc3c(c2)C(=O)NC3=O)c1	34%	21*	18	2%	68%	-2%
Cc1ccc(CNc2nc(Cl)c(C#N)s2)cc1	91%	28*	62*	1%	208%	-14%
N/C(=N\N=C\c1cccc(O)c1)c1nonc1N	i	31*	59*	-1%	-5%	3%
COc1ccccc1CN(Cc1nc2ccccc2c(=O)[nH]1)C(=O)Nc1ccc(C)cc1	u	19*	40	-3%	x	15%
Cc1cccc(C(=O)NNC2=C(C(=O)C(F)(F)F)CCC2)c1O	-7%	15	17	-20%	x	-9%
COc1cc(OC)c(NC(=O)C2CCN(S(=O)(=O)c3ccc4c(c3)CC(C)N4C(C)=O)CC2)cc1Cl (centres undefined)	0%	17*	-4	9%	0%	14%
COCCCN(CCC#N)C(=O)c1c(-c2c(Cl)cccc2Cl)noc1C	50%	-2	-4	1%	23%	9%
O=C(NN=C1CCCC1)c1ccn[nH]1	109%	56*	104*	9%	u	69%
CC(C)CNC(=O)Cn1nc(C(F)(F)F)c2c1CCCC2	20%	-5	5	0%	10µM*	-9%
COc1ccccc1OCCCOc1cccc(/C=C2\SC(=O)NC2=O)c1	-3%	4	x	2%	-6%	-9%
CCCCC(CC)CN=C(N)NC(N)=NCCCCCCN=C(N)NC(N)=NCC(CC)CCCC (centres undefined)	0.23µM*	x	x	x	0.066µM*!	60%
CN(C)CCCN1C(=O)C(O)=C(C(=O)c2cc3ccccc3o2)C1c1ccccn1 (centres undefined)	x	x	x	x	x	13%
CC(C)(C)C(c1nc2ccccc2[nH]1)n1c(-c2ccsc2)nc2ccccc21 (centres undefined)	x	x	x	x	x	9%
CCOc1ccc(C(=O)Nc2ccc(N3CCCC3)cc2)cc1	u	19*	33	-9%	38%	u
CCOC(OCC)c1cn(Cc2ccc3c(c2)C(=O)c2ccccc2C3=O)nn1	-11%	11	12	15%	u	x
CCOC(=O)c1ccccc1NC1c2ccccc2C(=O)N1c1cc(C)ccn1 (centres undefined)	x	-7	-18	-12%	u	10%
Cc1c(C=C(C#N)c2ccc([N+](=O)[O-])cc2)c(=O)n(-c2ccccc2)n1C	x	x	x	x	x	-9%
O=C(Nn1cnnc1)c1ccccc1Cl	3%	-3	-19	4%	8.3µM*	-10%
O=[N+]([O-])c1ccc(/C=N/Nc2nc(N3CCCCC3)nc(N3CCCCC3)n2)cc1	u	-1	-4	0%	4%	-4%
CC1CCCC(C)N1c1nnc(NC(=O)c2cc(-c3ccc(Br)cc3)on2)s1 (centres undefined)	x	-5	-9	-4%	u	56%
